For three molecules, AC50 results are on record in PubChem BioAssay AID2284135 (EPA ToxCast).

Results filed as inconclusive are left out. Calls of active or inactive are those of the source. The calls were made as follows: active = hit-call score of the fitted dose curve at least 0.9, where 1 is the maximum; inconclusive = response in the unintended direction; inactive = score below 0.9.

For the experiment, the target named is cAMP-dependent protein kinase catalytic subunit alpha (Homo sapiens) (UniProt P17612). The experiment can be described thus: ERF_TW_ENZ_hPRKACA: Eurofins (ERF) Enzymatic Radiometric [10 uM ATP] LeadHunter Assay for human PKA AGC Kinase. The method, then:
ERF_TW_ENZ_hPRKACA is a biochemical, single-readout assay that uses extracted gene-proteins in a cell-free assay. Measurements were taken 0.25 hour after chemical dosing in a 96-well plate. See PKA Human AGC Kinase Enzymatic Radiometric Assay [10 uM ATP], Panlabs.ERF_TW_ENZ_hPRKACA is an assay component calculated from the ERF_TW_ENZ_hPRKACA assay. It is designed to measure enzyme activity using a type of enzyme reporter as detected by scintillation counting with radiometry technology.Data from the assay component ERF_TW_ENZ_hPRKACA was analyzed at the assay endpoint, ERF_TW_ENZ_hPRKACA, in the positive analysis fitting direction relative to DMSO as the negative control and baseline of activity. Using a type of enzyme reporter, loss-of-signal activity can be used to understand changes in enzymatic activity as they relate to gene PRKACA. To generalize the intended target to other relatable targets, this assay endpoint is annotated to the kinase intended target family, where the subfamily is serine/threonine kinase.
Human protein kinase PKA expressed in E. coli. is used. Test compound and/or vehicle is preincubated with 23 ng/ml enzyme in modified MOPS buffer pH 7.2 at 37C for 15 minutes. The reaction is initiated by addition of 0.5 uM PKA substrate peptide, 10 uM ATP and 0.25 uCi [gamma32P]ATP for another 15 minute incubation period and terminated by further addition of 3 % H3PO4. An aliquot is removed to a 96 well multiscreen, washed with H3PO4 solution, dried and counted to determine the amount of 32P- PKA substrate peptide formed. Compounds are screened at 10 uM.Test Sample Requirements: Minimum for 1) Screen: 25 ul of 10 mM stock -OR- 1 mg (pre-weighed). 2) Dose Response: 60 ul of 10 mM stock -OR- 1 mg (pre-weighed).
As for `COc1cc(/C=C/C(=O)CC(=O)/C=C/c2ccc(O)c(OC)c2)ccc1O`, the half-maximal activity concentration (AC50) – broadly, the concentration giving half of the maximal activity seen – is 2970 nM (active).
Take `O=C(/C=C/c1ccc(O)cc1)CC(=O)/C=C/c1ccc(O)cc1`: the AC50 was 2190 nM (active).
The same measure for `COc1cc(CCC(=O)CC(=O)CCc2ccc(O)c(OC)c2)ccc1O`: 3010 nM (active).
